Compounds with a hit are over-represented: about 4.8% of the library has one in this group of screens.
hgDAF12 agonist – hgDAF-12 agonism, primary luciferase screen | HEK293 GAL4-hgDAF12 UAS-luciferase reporter, agonist luminescence; normalized to butyrate control | activation, % at 6.8 µM | 370,000 compounds, 1.8% hits | AID 687014;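 active means activation above a cutoff set at the mean of all screened compounds plus 3 SD, cut at about 10% in these data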
ssDAF12 agonist – S. stercoralis DAF-12 activation, primary screen; HEK293 ssDAF-12/GRIP1 lit1-tk-luc reporter, luminescence; % of 3 µM dafachronic acid response; activation, % at 6.8 µM; 370,000 compounds, 1% hits;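 active means activation above the mean over all tested compounds plus 3 SD, cut at about 0.9% in these data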
SMARCA2 activ – increases SMARCA2 function in MMTV reporter cells; MG213 cells, MMTV-luciferase reporter, dexamethasone, overnight; activation, % at 9.1 µM; 370,000 compounds, 1% hits; AID 652017; in the data active means activation above about 7.8%
DAX1 inh-1 – NR0B1 (DAX1) inhibition. HEK293 Gal4-DAX1 luciferase reporter, luminescence. P51843. 340,000 compounds, 0.99% hits. inhibition, % at 6.75 µM. AID 504766;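 active means inhibition above the mean over all tested compounds plus 3 SD, cut at about 4.2% in these data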;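 further: inhibition shows as a rise in luminescence from relieved DAX1 repression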
Target sequence (P51843 207-470 limits assumed): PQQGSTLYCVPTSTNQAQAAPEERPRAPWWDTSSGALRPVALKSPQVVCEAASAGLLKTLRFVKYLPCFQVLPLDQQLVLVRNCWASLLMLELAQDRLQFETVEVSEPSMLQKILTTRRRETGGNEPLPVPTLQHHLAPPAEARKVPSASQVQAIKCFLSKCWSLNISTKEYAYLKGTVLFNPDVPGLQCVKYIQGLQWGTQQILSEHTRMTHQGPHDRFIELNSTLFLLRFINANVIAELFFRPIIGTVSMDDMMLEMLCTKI
hcDAF-12 act – activators of H. contortus DAF-12 nuclear receptor; HEK293 hcDAF-12 lit1-tk-luc reporter, luminescence; 0% DMSO, 100% Δ7-dafachronic acid; activation, % at 6.8 µM; 370,000 compounds, 1.4% hits;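 active means activation above the mean of all tested compounds plus 3 SD, cut at about 5.5% in these data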
DAX1 inh-2 – DAX1 (NR0B1) inhibition, primary screen; HEK293T StAR-luciferase reporter, SF-1/DAX-1 repression relief; inhibition, % at 6.8 µM; 370,000 compounds, 1.1% hits; AID 652010;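 active means inhibition above the mean over all tested compounds plus 3 SD, cut at about 3.6% in these data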;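 further: higher inhibition means more luminescence from relief of DAX-1 repression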
Of the large screens only hits and unclear results are named; the others gave an inactive call.

O=C(c1ccc(N2CCOCC2)cc1)c1cccs1	hgDAF12 agonist 11.5, DAX1 inh-2 3.8
S=C(Nc1ccc(Br)cc1)OCCN1CCCC12CCC(c1ccccc1)CC2 (stereo not given)	none (no result: SMARCA2 activ, DAX1 inh-1, DAX1 inh-2)
COC(=O)C1CN(Cc2ccc(F)cc2)CCS(=O)(=O)N1Cc1ccccc1 (stereo not given)	none (no result: DAX1 inh-1)
O=C1CCc2cc(S(=O)(=O)N3CCC(C(=O)NC4CCCc5ccccc54)CC3)ccc2N1 (stereo not given)	none
CC(C)(C)C1=Nn2c(nnc2-c2ccc(C(C)(C)C)cc2)SC1	none (no result: DAX1 inh-1)
N#C/C(=N\Nc1ccccc1F)C(=N)N1CCCCC1	hgDAF12 agonist 11
CCn1nc(C)c(Br)c1-c1nc(-c2ccc(C)cc2)no1	ssDAF12 agonist 1.0 (no result: DAX1 inh-1)
CCOC(=O)c1c(C)[nH]c(C(=O)NCc2ccccn2)c1C	DAX1 inh-2 4.1
CC(C)c1ccc(CNc2ccc([N+](=O)[O-])cn2)cc1	hgDAF12 agonist 12, DAX1 inh-2 3.9
COc1ccc(Cc2c(-c3ccc(F)cc3)nc3cc(C)c(Br)c(C)n23)c(C)c1	ssDAF12 agonist 2.2, hcDAF-12 act 5.7 (no result: DAX1 inh-1)
Cc1cc(C)c2cc3c(N)c(C(=O)N4CCOCC4)sc3nc2c1	none
C[N+]1=C2N[C@@H](c3ccccc3)CC(=O)N2/C(=C\c2ccccc2)[C@@H]1Cc1ccccc1	none (no result: SMARCA2 activ, DAX1 inh-1, DAX1 inh-2)
COc1cc(OC)c(NC(=S)NCc2ccc(F)cc2)cc1Cl	DAX1 inh-1 4.3
CN(C)S(=O)(=O)c1cccc(C(=O)N2CCN(Cc3ccccc3)CC2)c1	none
O=C(Nc1nnc(-c2cccs2)s1)C1CC1	none
CC1CCc2c(sc3ncn(CC(=O)N=Nc4c(O)[nH]c5ccccc45)c(=O)c23)C1 (stereo not given)	DAX1 inh-1 4.6
Cc1ccccc1Cn1ccc(NC(=O)c2onc(C)c2Cl)n1	SMARCA2 activ 7.8
COC(=O)C1=C(C)N(Cc2ccccc2C(F)(F)F)C(=NCc2ccccc2C(F)(F)F)NC1c1ccc(F)cc1 (stereo not given)	none (no result: DAX1 inh-1)
O=C(Nc1ccncc1)C1COc2ccccc2O1 (stereo not given)	none
O=C(Nc1c[nH]c(=O)[nH]c1=O)c1ccccc1Br	DAX1 inh-1 6.4
COc1c(O)ccc(/C=N\NC(=O)c2ccc3c(c2)OCO3)c1[N+](=O)[O-]	DAX1 inh-1 5.5
O=C(NCc1ccc(Cl)cc1)C(=O)c1cn(CC(=O)N2CCOCC2)c2ccccc12	none
O=C(C1CCC(Cn2c(=S)[nH]c3ccccc3c2=O)CC1)N1CCN(c2ccccc2)CC1 (stereo not given)	none
Oc1ccc(Oc2ccccc2F)c2cccnc12	hcDAF-12 act 5.7 (no result: SMARCA2 activ, DAX1 inh-1, DAX1 inh-2)
CC(=O)Nc1ccc(N=Nc2c(C)[nH]n(C(N)=S)c2=O)cc1	none
Cn1nc(C(F)(F)F)cc1-c1ccc(S(N)(=O)=O)s1	DAX1 inh-1 5.1
CC(C)Cn1cc(C(=O)NCCCN2CCC(C)CC2)c2c3ccccc3n(C)c2c1=O	DAX1 inh-1 5.3
Cc1nc(-c2ccc(C(=O)Nc3ccc(F)cc3)cc2)cs1	none
Nc1c2c(nc3ccccc13)CCCC2O (stereo not given)	none
O=C(Nn1cnnc1)c1ccc(Cl)c(Cl)c1	DAX1 inh-1 6.2
Cc1ccc(C(=O)c2cc3ccccc3o2)cc1C	hgDAF12 agonist 11.1
Cc1cccc(NC(=O)c2cc([N+](=O)[O-])ccc2Cl)c1O	hcDAF-12 act 6.3
CCn1cc(CN2CCN(Cc3ccccc3)C(CCO)C2)c2ccccc21 (stereo not given)	DAX1 inh-1 4.2
Cc1csc(N/N=C/c2c(F)cccc2Cl)n1	hcDAF-12 act 6.5
CSc1nc(Cc2ccccc2)cc(=O)[nH]1	none
O=C(Nc1ccc(-c2nc3ccccc3s2)c(O)c1)C1=COCCO1	DAX1 inh-1 4.9
O=C(Nc1ccc(Cl)c(Cl)c1)c1ccc(Cl)c(Cl)c1	hgDAF12 agonist 13
COc1cc(/C=C(/C#N)c2nc3ccccc3[nH]2)ccc1OCc1ccc(C(=O)O)o1	none
